Experimental data published in the supplement of paper PMC11732987, “Enantioselective OTUD7B fragment discovery through chemoproteomics screening and high-throughput optimisation” (Communications Chemistry, 2025).

Assays:
Test in all cases: log2 ratio of Biotin-Ahx-Ub-VS probe labelling (fragment/DMSO); higher = less target engagement (more negative = stronger competition), active = hit call of the paper (q ≤ 0.05, log2 ratio ≤ -1)
Settings in all cases: compound concentration: 200 uM; treatment time: 3 h
USP34 = USP34 (UniProt Q70CQ2)
USP34, sequence (Q70CQ2 whole entry, the tested form may be a part): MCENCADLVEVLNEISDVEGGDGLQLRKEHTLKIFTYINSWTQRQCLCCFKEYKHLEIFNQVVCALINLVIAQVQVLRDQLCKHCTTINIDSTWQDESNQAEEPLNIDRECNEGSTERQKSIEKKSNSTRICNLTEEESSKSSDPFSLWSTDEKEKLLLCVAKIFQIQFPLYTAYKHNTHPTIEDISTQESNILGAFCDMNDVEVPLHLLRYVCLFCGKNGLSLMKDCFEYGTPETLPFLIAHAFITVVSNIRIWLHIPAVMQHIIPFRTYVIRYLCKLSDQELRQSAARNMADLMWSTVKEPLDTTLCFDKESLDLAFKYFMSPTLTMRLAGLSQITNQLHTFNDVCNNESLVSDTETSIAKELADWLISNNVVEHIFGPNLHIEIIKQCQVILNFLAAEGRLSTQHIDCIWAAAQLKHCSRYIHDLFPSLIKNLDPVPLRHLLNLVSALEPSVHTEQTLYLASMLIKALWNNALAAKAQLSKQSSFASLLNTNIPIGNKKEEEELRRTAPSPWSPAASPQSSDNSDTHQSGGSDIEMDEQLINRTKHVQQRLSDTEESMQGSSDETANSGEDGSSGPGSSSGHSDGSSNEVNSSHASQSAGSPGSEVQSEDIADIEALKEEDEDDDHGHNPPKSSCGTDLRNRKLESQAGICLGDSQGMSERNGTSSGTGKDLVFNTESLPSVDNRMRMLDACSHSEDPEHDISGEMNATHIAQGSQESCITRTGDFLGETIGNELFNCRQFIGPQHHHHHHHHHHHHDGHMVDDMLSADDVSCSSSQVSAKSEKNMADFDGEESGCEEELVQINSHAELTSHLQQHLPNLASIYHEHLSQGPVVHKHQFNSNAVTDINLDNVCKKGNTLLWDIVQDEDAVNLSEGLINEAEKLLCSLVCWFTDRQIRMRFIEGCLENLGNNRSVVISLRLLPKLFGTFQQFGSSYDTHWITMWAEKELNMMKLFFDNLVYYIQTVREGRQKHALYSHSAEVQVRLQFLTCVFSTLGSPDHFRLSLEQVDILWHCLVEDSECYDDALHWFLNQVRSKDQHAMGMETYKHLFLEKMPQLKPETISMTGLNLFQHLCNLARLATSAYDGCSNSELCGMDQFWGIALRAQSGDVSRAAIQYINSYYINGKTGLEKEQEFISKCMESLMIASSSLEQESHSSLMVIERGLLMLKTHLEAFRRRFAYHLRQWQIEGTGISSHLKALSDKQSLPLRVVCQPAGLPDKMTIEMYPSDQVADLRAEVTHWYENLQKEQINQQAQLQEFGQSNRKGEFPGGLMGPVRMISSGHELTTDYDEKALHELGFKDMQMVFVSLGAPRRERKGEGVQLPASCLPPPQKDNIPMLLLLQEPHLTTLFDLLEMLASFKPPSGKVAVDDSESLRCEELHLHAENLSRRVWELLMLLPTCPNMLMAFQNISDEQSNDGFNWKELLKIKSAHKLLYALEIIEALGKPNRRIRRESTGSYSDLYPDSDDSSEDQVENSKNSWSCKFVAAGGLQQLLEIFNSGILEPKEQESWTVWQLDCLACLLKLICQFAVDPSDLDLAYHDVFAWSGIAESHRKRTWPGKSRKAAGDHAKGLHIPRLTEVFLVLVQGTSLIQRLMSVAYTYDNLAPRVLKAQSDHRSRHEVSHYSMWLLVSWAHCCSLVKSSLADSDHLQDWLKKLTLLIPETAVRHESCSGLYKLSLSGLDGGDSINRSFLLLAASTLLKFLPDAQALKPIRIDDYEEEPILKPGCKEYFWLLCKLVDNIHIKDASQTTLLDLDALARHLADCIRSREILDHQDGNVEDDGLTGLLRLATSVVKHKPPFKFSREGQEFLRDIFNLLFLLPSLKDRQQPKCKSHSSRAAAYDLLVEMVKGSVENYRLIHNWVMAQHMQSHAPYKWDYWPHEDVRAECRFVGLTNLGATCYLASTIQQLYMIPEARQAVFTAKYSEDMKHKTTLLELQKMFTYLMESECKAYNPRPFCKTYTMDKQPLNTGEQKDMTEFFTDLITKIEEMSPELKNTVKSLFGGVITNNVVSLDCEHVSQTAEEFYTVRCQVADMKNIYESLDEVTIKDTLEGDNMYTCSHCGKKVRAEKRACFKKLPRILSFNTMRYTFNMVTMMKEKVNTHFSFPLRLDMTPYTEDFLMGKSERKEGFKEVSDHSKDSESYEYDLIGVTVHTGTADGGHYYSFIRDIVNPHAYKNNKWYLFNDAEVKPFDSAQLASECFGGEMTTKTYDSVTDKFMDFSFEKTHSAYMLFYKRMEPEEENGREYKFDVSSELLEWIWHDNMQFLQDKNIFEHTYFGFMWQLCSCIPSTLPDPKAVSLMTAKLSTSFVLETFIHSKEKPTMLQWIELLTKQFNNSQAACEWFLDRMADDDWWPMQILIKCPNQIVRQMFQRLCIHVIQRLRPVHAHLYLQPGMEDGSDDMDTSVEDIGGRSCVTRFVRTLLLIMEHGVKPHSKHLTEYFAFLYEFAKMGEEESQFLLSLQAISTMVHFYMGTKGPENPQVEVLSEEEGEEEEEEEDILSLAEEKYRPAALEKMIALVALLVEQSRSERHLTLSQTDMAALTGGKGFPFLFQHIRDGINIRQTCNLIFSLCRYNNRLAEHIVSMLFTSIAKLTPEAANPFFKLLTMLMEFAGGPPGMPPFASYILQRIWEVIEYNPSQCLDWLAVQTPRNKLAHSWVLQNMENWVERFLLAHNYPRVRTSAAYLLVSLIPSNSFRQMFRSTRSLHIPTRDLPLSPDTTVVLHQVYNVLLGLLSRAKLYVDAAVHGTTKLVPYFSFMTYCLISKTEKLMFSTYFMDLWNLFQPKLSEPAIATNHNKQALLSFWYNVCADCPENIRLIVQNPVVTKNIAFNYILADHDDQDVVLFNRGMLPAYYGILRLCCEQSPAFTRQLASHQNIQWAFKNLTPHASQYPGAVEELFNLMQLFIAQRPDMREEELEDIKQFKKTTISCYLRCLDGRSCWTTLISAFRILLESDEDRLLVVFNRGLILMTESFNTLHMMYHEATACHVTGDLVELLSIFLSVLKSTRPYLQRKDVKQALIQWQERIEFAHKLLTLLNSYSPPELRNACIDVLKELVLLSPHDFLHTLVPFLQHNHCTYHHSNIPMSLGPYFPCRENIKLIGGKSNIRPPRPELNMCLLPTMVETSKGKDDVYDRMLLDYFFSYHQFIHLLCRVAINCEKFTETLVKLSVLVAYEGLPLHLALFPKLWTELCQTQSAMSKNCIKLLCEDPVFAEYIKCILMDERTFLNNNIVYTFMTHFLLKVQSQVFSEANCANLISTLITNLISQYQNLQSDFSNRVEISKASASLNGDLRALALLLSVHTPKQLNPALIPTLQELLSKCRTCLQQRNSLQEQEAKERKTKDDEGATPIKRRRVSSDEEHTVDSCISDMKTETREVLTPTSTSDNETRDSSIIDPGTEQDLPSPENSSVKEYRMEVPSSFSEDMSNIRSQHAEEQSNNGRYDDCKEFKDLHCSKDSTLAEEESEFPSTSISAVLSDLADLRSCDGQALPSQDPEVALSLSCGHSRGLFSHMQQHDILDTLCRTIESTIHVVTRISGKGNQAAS
In short: (§1)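 Labelled DUBs from HEK293T lysate were NeutrAvidin-enriched, digested with LysC and trypsin, and run by diaPASEF LC-MS/MS. Before that, each 495 µg sample in Tris/CHAPS/IGEPAL buffer with protease inhibitors was treated in triplicate with fragment at 200 µM or vehicle for 3 h, then with Biotin-Ahx-Ub-VS at 0.5 µM final for 1 h. Values are average log2 ratios of fragment over vehicle by unpaired t-test, based on global-median-normalised Spectronaut label-free quantities from proteins with ≥2 unique peptides.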

USP36 = target: T1, USP36 (UniProt Q9P275)
T1 sequence (whole entry): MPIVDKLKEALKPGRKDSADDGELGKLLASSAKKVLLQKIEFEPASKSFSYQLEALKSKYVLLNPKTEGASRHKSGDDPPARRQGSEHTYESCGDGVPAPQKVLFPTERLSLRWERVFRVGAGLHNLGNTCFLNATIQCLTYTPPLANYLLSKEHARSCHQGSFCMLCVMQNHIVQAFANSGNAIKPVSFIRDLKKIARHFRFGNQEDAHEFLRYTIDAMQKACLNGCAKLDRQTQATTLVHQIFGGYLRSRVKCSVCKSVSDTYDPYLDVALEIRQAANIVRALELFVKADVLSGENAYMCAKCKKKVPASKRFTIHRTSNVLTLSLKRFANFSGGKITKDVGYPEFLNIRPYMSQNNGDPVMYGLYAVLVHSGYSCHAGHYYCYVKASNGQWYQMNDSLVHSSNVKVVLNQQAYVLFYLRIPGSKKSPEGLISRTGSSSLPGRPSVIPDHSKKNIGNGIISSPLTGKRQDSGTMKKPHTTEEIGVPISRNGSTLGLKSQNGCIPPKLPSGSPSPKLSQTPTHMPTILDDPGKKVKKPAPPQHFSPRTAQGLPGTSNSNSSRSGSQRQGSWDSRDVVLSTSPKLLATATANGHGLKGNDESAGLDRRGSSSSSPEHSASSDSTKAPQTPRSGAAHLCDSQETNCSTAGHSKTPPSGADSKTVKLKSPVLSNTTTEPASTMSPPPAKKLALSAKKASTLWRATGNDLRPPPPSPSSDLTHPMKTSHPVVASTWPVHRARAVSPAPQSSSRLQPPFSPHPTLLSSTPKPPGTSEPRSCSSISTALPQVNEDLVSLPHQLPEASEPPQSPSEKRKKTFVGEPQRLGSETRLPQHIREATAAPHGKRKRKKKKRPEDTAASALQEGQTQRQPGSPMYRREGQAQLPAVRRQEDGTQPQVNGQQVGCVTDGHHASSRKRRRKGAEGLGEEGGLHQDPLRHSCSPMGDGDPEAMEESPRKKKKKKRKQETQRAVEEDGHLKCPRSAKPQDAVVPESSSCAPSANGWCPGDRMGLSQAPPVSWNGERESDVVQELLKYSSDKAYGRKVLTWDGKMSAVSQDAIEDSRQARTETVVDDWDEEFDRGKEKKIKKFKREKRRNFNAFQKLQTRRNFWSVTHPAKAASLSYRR
In short: as §1

USP38 = target: T2, USP38 (UniProt Q8NB14)
T2 sequence (whole entry): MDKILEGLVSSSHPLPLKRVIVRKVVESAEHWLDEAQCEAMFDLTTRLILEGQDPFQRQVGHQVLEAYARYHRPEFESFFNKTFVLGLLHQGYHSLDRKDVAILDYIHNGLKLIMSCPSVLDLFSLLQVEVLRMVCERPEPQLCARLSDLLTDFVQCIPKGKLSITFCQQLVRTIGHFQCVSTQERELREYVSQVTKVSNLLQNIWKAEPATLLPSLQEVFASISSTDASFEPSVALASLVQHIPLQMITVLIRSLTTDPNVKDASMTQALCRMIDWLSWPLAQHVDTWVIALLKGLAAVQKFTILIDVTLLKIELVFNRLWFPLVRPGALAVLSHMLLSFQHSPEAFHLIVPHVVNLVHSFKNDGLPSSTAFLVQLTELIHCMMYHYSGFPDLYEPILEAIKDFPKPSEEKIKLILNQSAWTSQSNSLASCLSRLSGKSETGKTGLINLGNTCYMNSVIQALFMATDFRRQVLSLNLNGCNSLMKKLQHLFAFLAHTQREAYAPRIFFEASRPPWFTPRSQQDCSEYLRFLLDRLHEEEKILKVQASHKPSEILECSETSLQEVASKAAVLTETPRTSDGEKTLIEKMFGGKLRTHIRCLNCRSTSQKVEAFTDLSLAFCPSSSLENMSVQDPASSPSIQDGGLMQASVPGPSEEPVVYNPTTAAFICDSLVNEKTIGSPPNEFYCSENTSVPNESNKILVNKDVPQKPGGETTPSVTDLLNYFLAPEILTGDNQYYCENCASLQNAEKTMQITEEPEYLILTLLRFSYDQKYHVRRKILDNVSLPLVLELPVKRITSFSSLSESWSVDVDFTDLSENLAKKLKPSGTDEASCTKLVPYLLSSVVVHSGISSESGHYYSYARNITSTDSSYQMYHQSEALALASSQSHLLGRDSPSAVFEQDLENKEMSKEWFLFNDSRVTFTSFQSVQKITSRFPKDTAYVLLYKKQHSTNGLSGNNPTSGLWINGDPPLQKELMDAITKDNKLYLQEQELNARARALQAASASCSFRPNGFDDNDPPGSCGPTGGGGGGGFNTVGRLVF
In short: as §1

USP39 = target: T3, USP39 (UniProt Q53GS9)
T3 sequence (whole entry): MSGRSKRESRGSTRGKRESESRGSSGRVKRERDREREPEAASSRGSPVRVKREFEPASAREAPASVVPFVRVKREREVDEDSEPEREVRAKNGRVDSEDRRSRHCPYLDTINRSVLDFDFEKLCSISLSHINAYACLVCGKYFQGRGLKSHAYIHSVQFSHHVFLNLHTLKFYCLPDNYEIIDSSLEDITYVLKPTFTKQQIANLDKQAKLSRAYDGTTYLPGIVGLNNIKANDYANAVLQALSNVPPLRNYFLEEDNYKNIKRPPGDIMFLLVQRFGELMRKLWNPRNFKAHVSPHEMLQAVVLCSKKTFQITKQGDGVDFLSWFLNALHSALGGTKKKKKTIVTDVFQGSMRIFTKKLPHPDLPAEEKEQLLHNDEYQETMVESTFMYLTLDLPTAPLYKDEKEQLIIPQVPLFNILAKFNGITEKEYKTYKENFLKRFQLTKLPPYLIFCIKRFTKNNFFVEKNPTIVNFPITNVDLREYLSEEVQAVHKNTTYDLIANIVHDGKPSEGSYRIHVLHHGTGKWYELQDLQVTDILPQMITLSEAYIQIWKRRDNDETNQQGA
In short: as §1

USP4 = target: T4, USP4 (UniProt Q13107)
T4 sequence (whole entry): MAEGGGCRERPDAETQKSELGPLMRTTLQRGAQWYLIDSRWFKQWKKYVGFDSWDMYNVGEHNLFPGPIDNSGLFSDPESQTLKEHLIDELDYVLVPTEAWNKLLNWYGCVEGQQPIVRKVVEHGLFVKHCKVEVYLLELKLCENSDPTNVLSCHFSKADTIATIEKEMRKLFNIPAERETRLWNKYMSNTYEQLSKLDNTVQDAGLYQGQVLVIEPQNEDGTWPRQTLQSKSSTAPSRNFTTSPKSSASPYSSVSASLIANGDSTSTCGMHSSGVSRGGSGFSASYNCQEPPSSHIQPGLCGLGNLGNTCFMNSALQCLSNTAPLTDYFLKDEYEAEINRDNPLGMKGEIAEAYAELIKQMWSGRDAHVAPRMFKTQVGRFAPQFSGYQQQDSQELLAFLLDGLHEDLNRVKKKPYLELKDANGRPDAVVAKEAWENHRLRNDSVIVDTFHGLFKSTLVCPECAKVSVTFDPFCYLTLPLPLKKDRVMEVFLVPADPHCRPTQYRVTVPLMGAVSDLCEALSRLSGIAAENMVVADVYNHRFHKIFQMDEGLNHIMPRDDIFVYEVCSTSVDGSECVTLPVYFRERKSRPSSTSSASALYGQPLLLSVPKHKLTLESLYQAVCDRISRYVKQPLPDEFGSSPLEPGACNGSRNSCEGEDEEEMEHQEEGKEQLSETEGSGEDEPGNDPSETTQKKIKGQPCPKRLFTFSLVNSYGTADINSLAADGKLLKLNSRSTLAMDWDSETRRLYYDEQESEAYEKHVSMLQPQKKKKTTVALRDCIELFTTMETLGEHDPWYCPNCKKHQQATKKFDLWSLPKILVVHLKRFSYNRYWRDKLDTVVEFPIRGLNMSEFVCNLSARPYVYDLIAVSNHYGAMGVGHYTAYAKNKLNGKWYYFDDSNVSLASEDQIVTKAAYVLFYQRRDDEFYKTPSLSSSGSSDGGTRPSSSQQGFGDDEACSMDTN
In short: as §1

Measured: log2 ratio of Biotin-Ahx-Ub-VS probe labelling

CC1CCc2onc(CNC(=O)CCl)c2C1 (stereo not given)
inactive: USP34 0.0236 | USP36 0.0286 | USP38 0.0155 | USP39 0.358 | USP4 0.094
